# Screening results deposited in PubChem BioAssay by National Center for Advancing Translational Sciences (NCATS).
# ELG1 genotoxic = induces genotoxicity in HEK293T cells with luciferase-tagged ELG1. HEK293T ELG1-luciferase reporter, luminescence, 16 h. Potency, µM (top dose mostly 46 µM), actives largely listed as activators. 330,000 tested, 1.3% active. AID 504466; note: nearly all actives have a fitted effect of over 60% in size
#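 DMSO vehicle served as control against compound-treated ELG1-luciferase HEK293T cells; exposure lasted 16 hr at 37 °C and 5% CO2, followed by ONE-Glo luminescence detection after 30 min.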
# SMN2 splice up = increases expression of the SMN2 splice variant; HEK293 SMN2-luciferase splicing reporter, luminescence, 30-36 h; Potency, µM (highest dose often 46.1 µM), hits mostly activators; 210,000 tested, 2.8% active; note: nearly all actives have a fitted effect of over 55% in size
#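 qHTS luciferase splicing reporter: luminescence rises when SMN2 exon 7 is included in transfected HEK293 cells. Compound exposure lasted 30-36 h at 37C, with 4.5 mM final sodium butyrate as control, followed by a ONE-Glo read.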
# ELG1 repair inh = ELG1-dependent DNA repair inhibition; Potency, µM (highest dose often 46.1 µM), actives largely listed as inhibitors; 330,000 tested, 2.3% active; HEK293T ELG1-luciferase reporter, luminescence, 16 h; DNA damage induced by 5-fluorouridine; note: nearly all actives have a fitted effect of over 55% in size
#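 5-Fluorouridine DNA damage + compound/DMSO, 2,000 cells/well, 16 h, 37 °C/5% CO2. ONE-Glo, 30 min RT, luminescence. Readout = decrease in reporter signal.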
# Rab9 promoter act = activates the Rab9 promoter; Potency, µM (series often up to 9.22 µM), hits mostly activators; Huh7 Rab9 promoter-luciferase reporter, luminescence, 24 h; 320,000 tested, 2.8% active; AID 485297; note: nearly all actives have a fitted effect of over 60% in size
#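 Using Huh7 cells stably transfected with Rab9 promoter–luciferase, compounds were incubated 24 h at 37 °C, 5% CO2; luciferase luminescence was read 10 min after reagent addition.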
# FLuc counter = inhibits or activates purified firefly luciferase, miR-21 counter-screen. P08659. purified FLuc, Km substrates, luminescence inhibition. Potency, µM (doses to about 57.5 µM), actives largely listed as inhibitors. 360,000 tested, 6.9% active; note: nearly all actives have a fitted effect of over 55% in size
# Target sequence (P08659 whole entry, looked up): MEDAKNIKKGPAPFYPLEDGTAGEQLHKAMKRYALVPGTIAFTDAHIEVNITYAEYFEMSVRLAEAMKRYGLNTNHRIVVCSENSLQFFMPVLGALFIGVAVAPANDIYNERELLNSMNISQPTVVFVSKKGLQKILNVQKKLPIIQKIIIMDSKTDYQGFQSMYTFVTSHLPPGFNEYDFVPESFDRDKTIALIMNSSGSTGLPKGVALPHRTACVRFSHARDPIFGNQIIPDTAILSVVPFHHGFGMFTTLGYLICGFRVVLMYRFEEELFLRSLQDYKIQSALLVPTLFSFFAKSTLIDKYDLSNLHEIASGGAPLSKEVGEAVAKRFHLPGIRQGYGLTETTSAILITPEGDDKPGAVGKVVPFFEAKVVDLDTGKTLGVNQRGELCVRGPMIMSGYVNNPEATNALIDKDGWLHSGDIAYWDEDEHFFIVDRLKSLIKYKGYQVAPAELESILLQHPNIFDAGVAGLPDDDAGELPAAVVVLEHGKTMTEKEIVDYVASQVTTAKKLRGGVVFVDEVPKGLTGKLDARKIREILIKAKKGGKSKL
#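 Biochemical qHTS of compounds, final roughly 60 µM downward over six points, against 10 nM purified firefly luciferase using Km concentrations of substrates (10 uM D-luciferin, 10 uM ATP) in Tris acetate pH 7.5 buffer; luminescence output.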
# NPC1 promoter act = activates the NPC1 promoter | Huh7 NPC1 promoter luciferase reporter, 24 h | Potency, µM (top dose mostly 9.22 µM), hits mostly activators | 320,000 tested, 2.4% active | AID 485313; note: nearly all actives have a fitted effect of over 60% in size
#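 In 1536-well qHTS, Huh7 cells harboring an NPC1 promoter–luciferase construct received compound for 24 h; activation was quantified by luminescence following luciferase reagent addition.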
# A number is an active result; n = inactive; u = inconclusive; x = no result given; [ ] = dose if it differs, or a comment. Rows were chosen to be rich in hits. Some 9.2% of all compounds tested hit in one or more screens of this group. Calls come from the whole dose curve; as a rule, active = well fitted curve in the direction sought with a large enough effect; inconclusive = small, poorly fitted or top-dose-only effect, or another doubt; inactive = no such curve, though single readings can be large; an effect the other way counts as inactive or inconclusive.
SMILES,ELG1 genotoxic,SMN2 splice up,ELG1 repair inh,Rab9 promoter act,FLuc counter,NPC1 promoter act
CCc1ccc(C(=O)NC(=S)Nc2ccc3c(c2)OCCO3)cc1,u,11.2µM,u,3.98µM,6.01µM,2.82µM
COc1ccc(/C=C2\CCc3c2nc2ccccc2c3C(=O)O)cc1OC,4.1µM,x,u,0.32µM,0.3µM,0.4µM
COc1ccc(-n2c(=S)[nH]c3cc(C(=O)Nc4ccccc4OC)ccc3c2=O)c(OC)c1,n,x,16µM,n,n,n
Cc1ccc(-c2nc(CN(C)Cc3cccc4cnccc34)c(C)o2)s1,n,x,u,n,n,n
CC(/C=N/NC(=O)c1ccncc1)=C\c1ccccc1,n,n,u,n,7.57µM,n
Cc1cccc(C(=O)Nc2ccc3c(c2)ncn3C)c1,u,x,u,1.26µM,9.53µM,1.58µM
Cc1ccc(C(=O)O/N=C(\N)c2cccnc2)cc1[N+](=O)[O-],u,u,u,n,12µM,n
Cc1cc(NC(=O)C(C)C)n(-c2nc3ccccc3s2)n1,n,n,n,u,u,n
Cc1ccc(N=Cc2ccc(N(C)C)cc2)cc1,n,n,n,n,u,n
CCC(=O)Nc1ccc2c(c1)ncn2C,n,n,n,n,n,n
Cc1ccc(C(=O)O/N=C(\N)Cc2cccs2)c(Cl)c1,2.1µM,x,u,2µM,1.2µM,1.6µM
CCOc1ccc(S(=O)(=O)N2CCN(CCNS(=O)(=O)c3ccc(C)cc3)CC2)cc1,n,x,n,n,n,n
CCc1cccc(NC(=O)CSc2nc3ccccc3nc2N2CCCCC2)c1,x,0.5µM,x,x,n,x
Cc1ccc2sc(NNC(=O)C3COc4ccccc4O3)nc2c1C (centres undefined),n,10µM,n,n,n,n
CCCOc1ccc(CNC(=O)CCCn2nc(C)c3sc4ccccc4c3c2=O)cc1,x,x,x,x,7.57µM,x
O=C(c1ccccc1)c1ccc(Cn2cc(-c3ccccc3)nn2)cc1,u,x,u,n,13.5µM,n
O=C(O)c1ccc(COc2ccc(CO)cc2Cl)cc1,9.2µM,u,u,4.5µM,5.4µM,u
O=c1oc2ccccc2n1CCn1c2ccccc2c2nc3ccccc3nc21,n,n,u,n,n,n
O=C(CCCC(=O)OCC(=O)c1ccc(F)cc1)Nc1cc(C(F)(F)F)ccc1Cl,n,n,n,n,12µM,n
COc1cccc(-c2nc3ccc(C(=O)NC(C)Cc4cccnc4)cc3o2)c1 (centres undefined),u,x,u,2.82µM,9.53µM,2.24µM
CCOc1ccc(CN2CCN(Cc3cccn3-c3nccs3)CC2CCO)cc1 (centres undefined),n,x,n,n,n,n
COc1ccc(-n2nnc3c(=O)n(CC(=O)Nc4ccc5c(c4)OCCO5)cnc32)cc1OC,u,x,u,n,n,n
Cn1c(=NC(=O)c2ccccc2[N+](=O)[O-])sc2cc(S(C)(=O)=O)ccc21,8.2µM,2.24µM,u,0.562µM,0.536µM,0.355µM
CCCn1c(C)nc2c(NCCO)nc(C)nc21,x,n,x,x,x,x
CC(C)CN(C(=O)COC(=O)CNC(=O)c1sc2ccccc2c1Cl)C1CCS(=O)(=O)C1 (centres undefined),n,x,n,n,12µM,n
SMILES,ELG1 genotoxic,SMN2 splice up,ELG1 repair inh,Rab9 promoter act,FLuc counter,NPC1 promoter act
Cc1ccc(NS(=O)(=O)c2ccccc2F)cc1S(=O)(=O)N1CCCCCC1,n,x,n,n,n,n
O=C(NC(=S)NCC1CCCO1)c1ccc(Cl)cc1 (centres undefined),u,u,u,n,u,n
CC1CC(C)CN(C(=O)C2CCN(S(=O)(=O)c3c(Cl)cccc3Cl)CC2)C1 (centres undefined),n,x,n,n,n,n
Cc1[nH]n(-c2ccccc2)c(=O)c1N=Nc1nccs1,n,n,u,n,19µM,n
COc1cccc(N(C(=O)c2nc3nccc(C)n3n2)c2nc3ccccc3s2)c1,u,10µM,u,2µM,11µM,u
CCCOc1ccc(Cl)cc1/C=C1/C(=O)ON=C1C,n,x,u,n,n,n
CCOc1ccccc1NS(=O)(=O)c1ccc(N2CCCCS2(=O)=O)cc1,x,x,x,x,n,x
COc1ccc(OCCN2C(=O)c3ccccc3C2=O)cc1,n,n,u,u,u,n
Cc1cccc(NC(=O)c2ccc(C3SCC(=O)N3CCc3ccccc3)cc2)c1C (centres undefined),n,n,u,n,n,n
Cc1cc2n(n1)C(c1ccc(N(C)C)cc1)Nc1ccccc1-2 (centres undefined),n,n,u,n,30.1µM,n
CN(c1ccc(O)cc1)c1nc(-c2ccccc2)cs1,u,u,u,u,u,2.2µM
O=C(N/N=C/c1ccoc1)c1ccc(Br)cc1,n,x,n,n,15.1µM,n
O=C(NCCCN1CCCC1=O)C(=O)NCC1OCCCN1S(=O)(=O)c1cc(F)ccc1F (centres undefined),n,x,n,n,n,n
O=C(Nc1ccc(Cl)cc1)Nc1ccccc1CC[N+](=O)[O-],n,u,n,n,u,n
Fc1ccc(-c2cn3cc(C(F)(F)F)cc(Cl)c3n2)cc1,u,12.6µM,u,4.47µM,1.69µM,u
Cc1nn(C)cc1/C=N/NC(=O)c1ccco1,n,x,u,u,16.9µM,n
COCC1CCN(C(=O)c2cc(COc3cc(C)c(Cl)c(C)c3)on2)C1 (centres undefined),n[9.26 µM],x,u,4.5µM,17µM,u
O=C(Nc1cccc(O)c1)C(=O)Nc1ccccn1,u,10µM,u,3.5µM,1.5µM,u
Cc1cc(C)c(S(=O)(=O)N2CCCCC2)c(C)c1N(C)S(=O)(=O)c1ccccc1,n,n,n,n,n,n
O=C(Nc1nc2c(ccc3ccccc32)s1)c1ccco1,n,n,u,u,13µM,u
COc1ccc2[nH]c3c4c(ccc3c2c1)C(=O)C=CC4=O,n,x,16µM,n,u,n
Cc1cccc(NC(=O)c2c(NC(=O)C(F)(F)F)sc3c2CCCCC3)c1,x,n,x,x,13.5µM,x
COC(=O)c1c(SC)nc2ccccc2c1OCc1ccc(C)cc1,x,x,x,x,n,x
COc1ccc2ccc(Oc3ncccn3)cc2c1,n,n,u,u,n,n
O=C(NNC1=NS(=O)(=O)c2ccccc21)c1ccc([N+](=O)[O-])cc1,n,x,n,n,1.5µM,u
COC(=O)/C=C1\NCCNC1=O,n,x,n,n,n,n
O=C(/C=C/c1ccc([N+](=O)[O-])cc1)Nc1ncc([N+](=O)[O-])s1,u,0.5µM,u,0.79µM,0.12µM,0.05µM
